Screening results deposited in PubChem BioAssay by National Center for Advancing Translational Sciences (NCATS).
HT1080 IDH1KD tx: toxicity to HT-1080 IDH1 knockdown cells (counter line); Potency, µM (series often up to 46.1 µM), most hits filed as cytotoxic; 360,000 tested, 2% active; HT-1080 IDH1 knockdown viability, ATP luminescence, 48 h
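After a 2 h attachment period, IDH1KD HT-1080 cells took pin-transferred compound for 48 h at 37 °C; ATP-based luminescence after 10 min room-temperature reagent incubation reported viability.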
HT1080-NT tox: kills 2HG-producing HT-1080-NT fibrosarcoma cells; HT-1080-NT fibrosarcoma viability, CellTiter-Glo ATP luminescence, 48 h; Potency, µM (doses to about 46.1 µM), actives largely listed as cytotoxic; 360,000 tested, 1.6% active; AID 686970;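 also: NT is the 2HG producing partner of a matched IDH1 knockdown line; nearly all actives have a fitted effect of over 55% in size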
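HT-1080-NT fibrosarcoma cells (2HG-overproducing), 750 cells/well in RPMI with 5% FBS, dosed after 2 h and incubated 48 h at 37C. CellTiter-Glo luminescence normalized to DMSO and no-cell wells; concentration-response curves fitted and classed.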
TDP1 cell CPT: DT40-hTDP1 cell growth loss with CPT. chicken DT40 Tdp1-/-;hTDP1 cells + 20 nM CPT, ATP luminescence, 48 h. Potency, µM (titrated, usually from 46.2 µM), hits mostly inhibitors. 420,000 tested, 12% active. AID 686979; also: nearly all actives have a fitted effect of over 55% in size
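Cell growth measured by CellTiter-Glo luminescence after a minimum 48 h, 37 C compound exposure with 20 nM CPT in Tdp1-knockout DT40 cells stably expressing hTDP1, seeded 400/well; qHTS titration format.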
TDP1 cell noCPT: qHTS for Inhibitors of human tyrosyl-DNA phosphodiesterase 1 (TDP1): qHTS in cells in absence of CPT | DT40 Tdp1-/- hTDP1 cells, no CPT, ATP luminescence, 48 h | Potency, µM (titrated, usually from 46.2 µM), actives largely listed as inhibitors | 420,000 tested, 15% active | AID 686978, 2013; also: nearly all actives have a fitted effect of over 55% in size
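Luminescent ATP content (CellTiter-Glo) served as the growth readout. Knockout chicken DT40 cells expressing human TDP1 were exposed to compounds without camptothecin for a minimum 48 hr at 37 °C.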
HepG2 tox: HepG2 cytotoxicity, counter-screen for TGF-b inhibitors; HepG2 CAGA-GFP viability, ATP luminescence, 18 h; Potency, µM (highest dose often 46.1 µM), most hits filed as cytotoxic; 410,000 tested, 0.76% active; AID 588856
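CellTiter-Glo luminescence gave cytotoxicity after 18 hours at 37 degrees C. The cells were HepG2 CAGA-GFP in 1% FBS DMEM, stimulated with 500 pg/mL TGF-beta after compound addition. %Activity was normalised to no-cell wells (complete cell-killing) and DMSO (no toxicity), and curves were fitted and classified.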
TGFb SMAD3 inh: blocks TGF-b signaling. Potency, µM (top dose mostly 46.1 µM), most hits filed as inhibitors. AID 588855. HepG2 CAGA-GFP TGF-b/SMAD3 reporter, GFP fluorescence, 18 h; TGF-beta stimulated, 500 pg/mL final. 410,000 tested, 1.2% active; also: nearly all actives have a fitted effect of over 65% in size
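Inhibition was scored as loss of TGF-beta-induced (500 pg/mL final, 18 hours, 37 degrees C) GFP in HEPG2 cells carrying a CAGA-GFP reporter, in DMEM with 1% FBS. Well GFP was summed per cell; Activity was normalised to unstimulated and stimulated DMSO wells, then concentration-response fitting.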
Large screens that a line does not name were inactive. Sampled rows, rich in hits. Any-hit rate of the full collection: about 17%. Calls follow the shape of the dose curve; as a rule, active = well fitted curve in the direction sought with a large enough effect; inconclusive = small, poorly fitted or top-dose-only effect, or another doubt; inactive = no such curve, though single readings can be large; an effect the other way counts as inactive or inconclusive.

CCCCC1=CC2=CC(=O)C(C)(OC(=O)CC)C(=O)C2=CN1Cc1ccccc1 (configuration not stated)	TDP1 cell CPT 13µM, TDP1 cell noCPT 18µM
Cc1ccc(C(=O)NN(C)c2nc3ccccc3nc2C(F)(F)F)cc1	HT1080 IDH1KD tx inconclusive, HT1080-NT tox inconclusive, TDP1 cell CPT 4.61µM, TDP1 cell noCPT 3.66µM
COc1ccccc1N1CCN(c2cc(C)nc3c(-c4ccc(Cl)cc4)c(C)nn23)CC1	none (no result: HT1080 IDH1KD tx, HT1080-NT tox)
COc1ccc(C2c3cc(OC)c(OC)cc3CCN2C(=O)c2cccc([N+](=O)[O-])c2)cc1OC (configuration not stated)	TDP1 cell noCPT inconclusive
COc1ccc(NC(=S)NCCC(c2ccccc2)c2ccccc2)c(OC)c1	HT1080 IDH1KD tx 22µM, TDP1 cell CPT 18µM, TDP1 cell noCPT 16µM, TGFb SMAD3 inh inconclusive
CC1(C)Cc2ccccc2C(c2cc3ccccc3oc2=O)=N1	HT1080 IDH1KD tx inconclusive, HT1080-NT tox 21µM, TDP1 cell CPT inconclusive, TDP1 cell noCPT inconclusive
O=C(NCC1CCCO1)c1sc2ccccc2c1Cl (configuration not stated)	none
CCS(=O)(=O)N1CCc2cc(C(=O)N3CCN(c4ccccc4)CC3)ccc21	TDP1 cell CPT 16.4µM, TDP1 cell noCPT 14.6µM (no result: HT1080 IDH1KD tx, HT1080-NT tox)
O=C(c1cc(C(F)(F)F)cc(C(F)(F)F)c1)N1CCC2(CCCN(c3ccncc3)C2)CC1	TDP1 cell CPT inconclusive, TDP1 cell noCPT 21µM (no result: HT1080 IDH1KD tx, HT1080-NT tox, HepG2 tox, TGFb SMAD3 inh)
CCCCOc1cccc(C(=O)Nc2ccc(NC(=O)c3cccs3)cc2)c1	HT1080 IDH1KD tx 15µM, HT1080-NT tox 21µM, TDP1 cell CPT 15µM, TDP1 cell noCPT inconclusive
CN(CC(=O)Nc1ccccc1Cl)C(=O)c1ccc(COc2ccccc2)cc1	TDP1 cell CPT inconclusive, TDP1 cell noCPT inconclusive
OC(c1ccccc1)c1nc2ccccc2s1 (configuration not stated)	TDP1 cell CPT 23µM, TDP1 cell noCPT inconclusive
COc1ccc(-c2ccc3c(c2)S(=O)(=O)c2cccc(C(=O)NCCOc4ccccc4)c2C3=O)cc1OC	TDP1 cell CPT 18µM, TDP1 cell noCPT inconclusive
C=CCC[C@@H](Cc1ccc(F)cc1)C(=O)OC[C@@H](Cc1c[nH]c2ccccc12)NC(=O)[C@H](CC=C)CC(=O)NCCO	TDP1 cell CPT inconclusive, TDP1 cell noCPT 18µM, TGFb SMAD3 inh inconclusive
COc1ccc(NC(=O)c2ccco2)cc1NC(=O)COc1ccccc1Cl	TDP1 cell CPT 6.5µM, TDP1 cell noCPT inconclusive (no result: HT1080 IDH1KD tx, HT1080-NT tox)
O=C(Nc1c(-c2ccccc2)[nH][nH]c1=O)c1ccco1	none
C/C(=N\NC(=S)NC1CCCCC1)c1ccc(C#N)cc1	TDP1 cell CPT inconclusive, TDP1 cell noCPT inconclusive
Cc1ccc(NC(=O)c2ccc(CN3CC(=O)N4CCCCC4C3=O)cc2)cc1 (configuration not stated)	TDP1 cell CPT inconclusive, TDP1 cell noCPT inconclusive (no result: HT1080 IDH1KD tx, HT1080-NT tox)
Cc1ccc(OCC(=O)N(c2ccccn2)C2CCCCC2)c(C)c1	TDP1 cell CPT inconclusive, TDP1 cell noCPT inconclusive, TGFb SMAD3 inh inconclusive
CC(C)NCC(O)(c1ccc(Cl)cc1)c1ccc(Cl)cc1	TDP1 cell CPT inconclusive, TDP1 cell noCPT 21µM, TGFb SMAD3 inh inconclusive
COc1cc(C(=O)OCCCN(C)C)cc(OC)c1OC	none
